Drawing on PubChem BioAssay (EPA / NIEHS), this text covers outcome and AC50 for 34 compounds.

Where a structure was tested more than once in an assay, its records may differ in their call. Active and inactive are the calls of the source. The calls were made as follows: active = hit-call score of the fitted dose curve at least 0.9, where 1 is the maximum; inconclusive = response in the unintended direction; inactive = score below 0.9.

Sequence of Peroxisome proliferator-activated receptor gamma (Homo sapiens) (P37231 whole entry, looked up, the tested form may be a part): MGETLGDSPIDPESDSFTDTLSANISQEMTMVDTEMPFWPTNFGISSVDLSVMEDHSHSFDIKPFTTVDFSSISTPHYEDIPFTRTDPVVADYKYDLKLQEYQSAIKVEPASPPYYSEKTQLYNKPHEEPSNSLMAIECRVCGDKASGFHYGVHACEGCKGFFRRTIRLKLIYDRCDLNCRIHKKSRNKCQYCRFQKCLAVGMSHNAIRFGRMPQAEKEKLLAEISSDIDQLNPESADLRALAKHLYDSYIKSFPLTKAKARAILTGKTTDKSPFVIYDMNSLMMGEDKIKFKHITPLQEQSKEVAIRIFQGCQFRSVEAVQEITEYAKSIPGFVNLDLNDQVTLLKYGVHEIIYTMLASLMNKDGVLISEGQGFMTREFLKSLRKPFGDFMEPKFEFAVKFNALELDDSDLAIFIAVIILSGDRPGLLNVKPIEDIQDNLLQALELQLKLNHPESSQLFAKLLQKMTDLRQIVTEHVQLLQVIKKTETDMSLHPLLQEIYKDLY

The target of this assay is Peroxisome proliferator-activated receptor gamma (Homo sapiens) (UniProt P37231). Nature of the assay: OT_PPARg_PPARgSRC1_1440: Odyssey Thera (OT) 24-hour Protein-Complementation Assay for Peroxisome Proliferator-activated Receptor Gamma/ SRC-1 Co-activator (AID 2283388).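 Also: nuclear to cytoplasmic ratio of reconstituted Venus YFP fluorescence in fixed imaged cells.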 The gist of the method:
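Readout is the 488 nm N/C fluorescence ratio from fixed, Draq5-stained HEK293T cells after 24 h compound exposure. Cells carried transiently transfected PPARg and SRC-1 fused to Venus fragments, transfected 48 h before treatment.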
For `CC(=O)N1CCN(c2ccc(OC[C@H]3CO[C@](Cn4ccnc4)(c4ccc(Cl)cc4Cl)O3)cc2)CC1`, the compound was called inactive.

For the compound `O=c1ccc2ccccc2o1`, the compound was called inactive.

Take `CCCCCCCCCCCO`: the compound was called inactive.

As for `CCCCCCCCN(C)CCCCCCCC`, the compound was called inactive.

For `Cc1cccc2ccccc12`, the call was inactive.

In the case of `CCCCCCCCOc1ccc(C(=O)c2ccccc2)c(O)c1`, the compound was called inactive.

With `Cc1ncc(CO)c(CO)c1O`, the compound was classed as inactive.

As for `CCCCCCCCCCCCO`, the call was inactive.

In the case of `Cc1cc2c(cc1C(F)(F)F)N(C(=O)Nc1ccc(Oc3cccnc3C)nc1)CC2`, the result was inactive.

With `OC12N=C(c3ccccc3)SC1Cc1cc(Cl)ccc12` (stereo not given), the compound was called inactive.

Take `Cc1ccc2oc(CN(Cc3ccccc3)C(=O)Nc3c(F)cc(F)cc3F)c(-c3ccc(Cl)cc3)c2c1`: the compound was classed as inactive.

In the case of `Clc1ccccc1C(c1ccccc1)(c1ccccc1)n1ccnc1`, the call was inactive.

Consider `NC(=O)c1nc(-c2cccc(-c3cc(F)ccc3OCC(F)(F)C(F)(F)F)c2)n[nH]1`, for which the compound was called inactive.

For `CCCCCCCCCC(=O)O`, the call was inactive.

As to `COc1cccc([C@H](O)C2CCN(CCc3ccc(F)cc3)CC2)c1OC`, the outcome was inactive.

As for `CO[C@H]1/C=C/O[C@@]2(C)Oc3c(C)c(O)c4c(O)c(c(/C=N/N5CCN(C)CC5)c(O)c4c3C2=O)NC(=O)/C(C)=C\C=C\[C@H](C)[C@H](O)[C@@H](C)[C@@H](O)[C@@H](C)[C@H](OC(C)=O)[C@@H]1C`, the outcome was inactive.

For `CCO[Si](CCCNC(N)=O)(OCC)OCC`, the compound was called inactive.

For `Oc1ccccc1`, the result was inactive.

In the case of `CC[C@@H]1C[C@H](N(Cc2cc(C(F)(F)F)cc(C(F)(F)F)c2)C(C)=O)c2cc(C(F)(F)F)ccc2N1C(=O)OC(C)C`, the compound was called inactive.

As for `O=C=NCCCCCCN=C=O`, the call was inactive.

As for `O=C(O)c1ccccc1C(=O)OCc1ccccc1`, the call was inactive.

For `CN1C(=O)CC[C@H]1c1cccnc1`, the result was inactive.

For `O=c1[nH]sc2ccccc12`, the compound was classed as inactive.

As to `CCCC(=O)OCCC(C)C`, the result was inactive.

In the case of `CC(O)CC(C)(C)O` (stereo not given), the outcome was inactive.

For the compound `OCCO`, the compound was classed as inactive.

For the compound `CCN(Cc1cccnc1)C(=O)c1cccc(Cl)c1[C@]1(C)C(=O)N(Cc2ccc(OC)cc2OC)c2ccc(Cl)cc21`, the compound was classed as inactive.

Consider `CCCCOC(=O)CC(CC(=O)OCCCC)(OC(C)=O)C(=O)OCCCC`, for which the compound was called inactive.

As to `Cc1ccc(C(C)C)cc1`, the compound was classed as inactive.

Turning to `CCN(Cc1cccc(S(=O)(=O)O)c1)c1ccc(C(=C2C=CC(=[N+](CC)Cc3cccc(S(=O)(=O)O)c3)C=C2)c2ccccc2S(=O)(=O)[O-])cc1`, the call was inactive.

With `Cc1occc1C(=O)Nc1ccc(C(=O)N2CCC(F)(F)/C(=C\C(=O)N3CCC(N4CCCCC4)CC3)c3ccccc32)cc1`, the compound was classed as inactive.

Turning to `Cc1cn([C@H]2C[C@H](N=[N+]=[N-])[C@@H](CO)O2)c(=O)[nH]c1=O`, the call was inactive.

As for `CC(C)(C)c1cc(/C=C2\SC(N)=NC2=O)cc(C(C)(C)C)c1O`, the AC50 (usually the midpoint of the concentration-response curve, whichever way the signal moves) is 66 µM (active) and the result was inactive.

As to `COCC(C)OCC(C)OCC(C)O` (stereo not given), the call was inactive.
